Test results published in PubChem BioAssay.
The source made the active and inactive calls.

How the values were obtained:
[1] = small molecules captured by biotinylated probe aFSTL3 – biochemical, small-molecule microarray, fluorescence 635/667, stem cell growth factor project, primary screen (AID 1064); details: higher = more signal;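 further: measures binding of the biotinylated anti-FSTL3 antibody to printed compounds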
[2] = binders from COS7 lysate, DM2A8 probe, primary screen, torsin A project, cell lysate, small-molecule microarray, fluorescence 635/667 (AID 1065); details: higher = more signal, COS7 lysate expressing mutant human TOR1A
[3] = small molecules captured by biotinylated probe aFGF2 – biochemical, small-molecule microarray, fluorescence 635/667, stem cell growth factor project, primary screen (AID 1067); details: higher = more signal;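 further: measures binding of biotinylated aFGF2 protein to printed compounds on slides; z-score merges feature fluorescence and signal-to-noise across triplicate slides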
[4] = small molecules captured by biotinylated probe aFGF10 – biochemical, small-molecule microarray, fluorescence 635/667, stem cell growth factor project, primary screen (AID 1071); details: higher = more signal;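 further: score merges 667 nm spot intensity and signal to noise from triplicate slides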
[5] = target: Neurogenic locus notch homolog protein 2 (Homo sapiens) (UniProt Q04721); experiment: small molecules binding Notch2 protein – biochemical, small-molecule microarray, 635 nm fluorescence, stem cell growth factors, primary screen (AID 1073); details: higher = more signal
[6] = target: Pro-neuregulin-1, membrane-bound isoform (Homo sapiens) (UniProt Q02297); experiment: small molecules binding neuregulin-1 protein – biochemical, small-molecule microarray, fluorescence 635/667, psychiatric disease protein project, primary screen (AID 1075); details: NRG1 binding, 635 nm fluorescence, higher = more signal;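 further: score combines 667 nm spot fluorescence with signal to noise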
[7] = test system: Neuregulin-1 EGF-like domain; experiment: small molecules binding NRG1 EGF domain – biochemical, small-molecule microarray, 635 nm fluorescence, primary screen (AID 1081); details: higher = more signal;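 further: binding of the protein to compounds printed on small-molecule microarray slides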
[8] = FRG1 expression reporter modulators in myotubes – cell-based, C2C12 myotubes, firefly/Renilla luciferase, luminescence, FRG1 inhibition for FSHD, primary screen (AID 1084); details: FRG1 promoter luciferase, higher = more signal, called active from +8 up or from −8 down
[9] = small molecules captured by biotinylated probe aFST – biochemical, small-molecule microarray, fluorescence 635/667, stem cell growth factor project, primary screen (AID 1086); details: higher = more signal;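 further: score merges 667 nm fluorescence with signal-to-noise of each printed compound spot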
[10] = binders of probe aHhip on microarray, primary screen, stem cell growth factor project, biochemical, small-molecule microarray, fluorescence 635/667 (AID 1087); details: higher = more signal;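 further: score merges spot fluorescence at 667nm with spot signal to noise ratio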
[11] = test system: PRMT1 (protein arginine N-methyltransferase 1); experiment: small molecules binding arginine methyltransferase PRMT1 – biochemical, small-molecule microarray, 635 nm fluorescence, primary screen (AID 1088); details: higher = more signal;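 further: binding of Prmt1 protein to compounds spotted on small-molecule microarray slides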
[12] = growth effects on S. cerevisiae YJM789 – YJM789 clinical isolate, OD600, 24 h, basal, primary screen (AID 1089); details: higher = more signal, called active from +8 up or from −8 down;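 further: growth of clinical yeast isolate S. cerevisiae YJM 789 seeded 1000 cells per well; test concentration not given here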
[13] = S. pombe growth modifiers, basal conditions – strain 972, OD600, 24 h, no modulator, primary screen (AID 1090);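 further: basal condition with compound alone and no growth modifier present; test concentration not given here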; details: S. pombe 972 growth, higher = more signal, called active from +8 up or from −8 down
[14] = budding yeast growth modifiers under rapamycin – strain BY4716, OD600, 96 h, primary screen (AID 1091); further: test concentration not given here; details: S. cerevisiae BY4716 + rapamycin, higher = more signal, called active from +8 up or from −8 down
[15] = target: Torsin-1A-interacting protein 2 (Homo sapiens) (UniProt Q8NFQ8); experiment: small molecules binding lysate-expressed LULL1 – cell lysate, human LULL1 lysate, 635/667 nm fluorescence, primary screen (AID 1092); details: small-molecule microarray, hLULL1 lysate binding, 635 nm fluorescence; higher = more signal;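 further: probe is lysate of COS7 cells overexpressing human LULL1; score merges per-feature 667 nm fluorescence with signal-to-noise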
[16] = optical density change of DRC41 E. coli – strain DRC41, OD650, 24 h, E. coli filamentation project, primary screen (AID 1093);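 further: MC1000 strain lacking acrAB efflux and sulA so SOS filamentation is blocked; test concentration not given here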; details: E. coli DRC41 growth, higher = more signal, called active from +8 up or from −8 down
[17] = probe aLefty2 binding to arrayed compounds – biochemical, biotinylated probe, 635/667 nm fluorescence, primary screen (AID 1094); details: small-molecule microarray, higher = more signal;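 further: score merges spot fluorescence near 667 nm with spot signal-to-noise ratio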
[18] = test system: Noggin (protein binding on small-molecule microarray); experiment: small molecules binding Noggin protein – biochemical, 635/667 nm fluorescence, primary screen (AID 1095); details: 635 nm fluorescence, higher = more signal;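 further: score merges 667 nm feature fluorescence with signal to noise over triplicate slides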
[19] = target: Neurogenic locus notch homolog protein 3 (Homo sapiens) (UniProt Q9UM47); experiment: small molecules binding NOTCH3 protein – biochemical, 635/667 nm fluorescence, primary screen (AID 1096); details: small-molecule microarray, 635 nm fluorescence, higher = more signal
[20] = probe aEGFR binding to arrayed compounds – biochemical, biotinylated probe, 635/667 nm fluorescence, primary screen (AID 1097); details: small-molecule microarray, higher = more signal;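 further: probe is a biotinylated anti-EGFR antibody binding compounds printed on slides; score combines fluorescence near 667 nm and signal to noise of each spot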

Pro-neuregulin-1, membrane-bound isoform (Homo sapiens), sequence (Q02297 whole entry, looked up, the tested form may be a part, canonical isoform): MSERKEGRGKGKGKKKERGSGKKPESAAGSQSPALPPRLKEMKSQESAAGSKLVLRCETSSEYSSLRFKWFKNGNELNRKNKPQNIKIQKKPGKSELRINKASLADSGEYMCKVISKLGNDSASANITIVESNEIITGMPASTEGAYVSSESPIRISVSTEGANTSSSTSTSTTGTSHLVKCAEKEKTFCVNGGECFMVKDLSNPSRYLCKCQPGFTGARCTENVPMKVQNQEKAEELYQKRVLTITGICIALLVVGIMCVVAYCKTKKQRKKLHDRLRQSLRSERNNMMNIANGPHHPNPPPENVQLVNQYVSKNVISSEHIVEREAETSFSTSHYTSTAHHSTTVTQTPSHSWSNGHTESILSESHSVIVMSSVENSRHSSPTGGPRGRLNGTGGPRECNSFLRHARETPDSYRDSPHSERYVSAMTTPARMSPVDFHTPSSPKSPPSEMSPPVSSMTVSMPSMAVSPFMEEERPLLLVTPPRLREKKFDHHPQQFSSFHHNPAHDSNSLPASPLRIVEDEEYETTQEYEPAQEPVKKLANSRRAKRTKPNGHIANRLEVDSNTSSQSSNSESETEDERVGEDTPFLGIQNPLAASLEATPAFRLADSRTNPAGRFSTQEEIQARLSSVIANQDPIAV
Neurogenic locus notch homolog protein 2 (Homo sapiens), sequence (Q04721 whole entry, looked up, canonical isoform): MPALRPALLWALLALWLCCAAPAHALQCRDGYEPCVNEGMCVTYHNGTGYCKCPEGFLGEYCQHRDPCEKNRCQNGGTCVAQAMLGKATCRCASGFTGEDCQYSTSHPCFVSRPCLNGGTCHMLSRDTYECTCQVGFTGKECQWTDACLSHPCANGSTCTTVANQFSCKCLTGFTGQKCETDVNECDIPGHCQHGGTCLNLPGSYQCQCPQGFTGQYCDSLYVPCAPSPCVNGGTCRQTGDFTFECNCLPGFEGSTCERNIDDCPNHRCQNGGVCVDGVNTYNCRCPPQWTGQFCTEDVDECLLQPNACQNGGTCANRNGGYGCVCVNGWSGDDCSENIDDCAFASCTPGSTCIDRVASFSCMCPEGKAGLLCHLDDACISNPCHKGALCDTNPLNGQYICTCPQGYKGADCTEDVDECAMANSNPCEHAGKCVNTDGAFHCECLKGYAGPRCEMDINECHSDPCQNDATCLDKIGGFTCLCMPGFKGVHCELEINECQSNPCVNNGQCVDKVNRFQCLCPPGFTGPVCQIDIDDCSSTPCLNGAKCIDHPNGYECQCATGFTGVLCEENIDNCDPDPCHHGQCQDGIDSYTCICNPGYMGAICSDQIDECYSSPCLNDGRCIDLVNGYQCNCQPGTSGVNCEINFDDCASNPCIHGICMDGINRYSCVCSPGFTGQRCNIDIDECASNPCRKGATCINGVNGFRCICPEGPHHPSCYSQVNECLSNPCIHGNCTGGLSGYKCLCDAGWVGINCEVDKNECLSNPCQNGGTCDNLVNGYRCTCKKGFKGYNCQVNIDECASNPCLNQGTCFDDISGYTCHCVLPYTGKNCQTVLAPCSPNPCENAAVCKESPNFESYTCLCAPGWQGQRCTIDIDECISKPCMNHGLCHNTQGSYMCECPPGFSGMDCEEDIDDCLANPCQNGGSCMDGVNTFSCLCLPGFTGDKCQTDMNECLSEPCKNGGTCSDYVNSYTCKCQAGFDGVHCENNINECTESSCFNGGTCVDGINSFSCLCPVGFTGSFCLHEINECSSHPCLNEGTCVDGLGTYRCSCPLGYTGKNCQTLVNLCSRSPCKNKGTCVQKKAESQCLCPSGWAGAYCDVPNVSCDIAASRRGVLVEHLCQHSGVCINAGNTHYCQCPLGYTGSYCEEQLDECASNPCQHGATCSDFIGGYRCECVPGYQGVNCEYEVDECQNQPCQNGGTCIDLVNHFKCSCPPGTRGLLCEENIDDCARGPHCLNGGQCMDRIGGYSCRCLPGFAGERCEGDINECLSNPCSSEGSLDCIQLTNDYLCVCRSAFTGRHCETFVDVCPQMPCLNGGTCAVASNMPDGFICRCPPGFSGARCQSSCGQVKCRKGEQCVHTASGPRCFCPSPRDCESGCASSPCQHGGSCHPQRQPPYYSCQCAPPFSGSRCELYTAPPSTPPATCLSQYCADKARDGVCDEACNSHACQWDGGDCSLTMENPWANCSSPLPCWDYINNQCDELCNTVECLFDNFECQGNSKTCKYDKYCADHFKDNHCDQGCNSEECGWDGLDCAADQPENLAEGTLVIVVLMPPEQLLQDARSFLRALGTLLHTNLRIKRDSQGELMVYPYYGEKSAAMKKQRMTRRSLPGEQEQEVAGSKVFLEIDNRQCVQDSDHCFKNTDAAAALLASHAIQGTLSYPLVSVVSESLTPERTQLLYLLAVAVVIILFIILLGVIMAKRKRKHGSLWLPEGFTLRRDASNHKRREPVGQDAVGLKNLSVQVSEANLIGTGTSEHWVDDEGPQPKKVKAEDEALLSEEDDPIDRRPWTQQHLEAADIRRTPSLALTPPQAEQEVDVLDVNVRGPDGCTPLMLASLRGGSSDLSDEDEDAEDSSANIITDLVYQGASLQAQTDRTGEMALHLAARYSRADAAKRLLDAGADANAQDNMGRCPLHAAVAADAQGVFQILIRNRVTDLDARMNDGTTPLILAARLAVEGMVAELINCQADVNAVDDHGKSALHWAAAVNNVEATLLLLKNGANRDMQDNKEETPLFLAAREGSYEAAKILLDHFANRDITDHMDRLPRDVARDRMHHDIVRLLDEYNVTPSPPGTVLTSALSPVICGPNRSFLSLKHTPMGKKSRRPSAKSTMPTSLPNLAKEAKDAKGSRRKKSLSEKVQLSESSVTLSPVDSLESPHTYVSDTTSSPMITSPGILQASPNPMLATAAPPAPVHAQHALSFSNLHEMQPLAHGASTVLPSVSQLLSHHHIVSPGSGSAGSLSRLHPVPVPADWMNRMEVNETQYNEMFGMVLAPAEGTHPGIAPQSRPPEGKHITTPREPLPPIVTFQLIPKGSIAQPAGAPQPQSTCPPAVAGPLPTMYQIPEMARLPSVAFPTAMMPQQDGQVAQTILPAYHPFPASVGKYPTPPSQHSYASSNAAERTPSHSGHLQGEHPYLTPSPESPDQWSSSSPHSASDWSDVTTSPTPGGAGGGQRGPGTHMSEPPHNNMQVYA
Torsin-1A-interacting protein 2 (Homo sapiens), sequence (Q8NFQ8 whole entry, looked up): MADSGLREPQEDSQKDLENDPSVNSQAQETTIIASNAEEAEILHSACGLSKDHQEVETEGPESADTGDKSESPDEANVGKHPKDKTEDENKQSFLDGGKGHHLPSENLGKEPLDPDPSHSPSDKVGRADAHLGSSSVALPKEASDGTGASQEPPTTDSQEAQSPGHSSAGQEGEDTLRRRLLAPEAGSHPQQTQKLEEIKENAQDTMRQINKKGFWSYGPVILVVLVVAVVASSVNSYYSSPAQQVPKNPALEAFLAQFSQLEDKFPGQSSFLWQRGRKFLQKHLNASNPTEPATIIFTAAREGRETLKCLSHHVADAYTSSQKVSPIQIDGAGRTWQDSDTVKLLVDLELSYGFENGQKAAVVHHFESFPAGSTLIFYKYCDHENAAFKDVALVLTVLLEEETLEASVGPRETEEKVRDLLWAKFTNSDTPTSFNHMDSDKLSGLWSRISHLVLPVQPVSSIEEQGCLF

Row | SMILES | composite z-score [1] | composite z-score [2] | composite z-score [3] | composite z-score [4] | composite z-score [5] | composite z-score [6] | composite z-score [7] | z-score [8] | composite z-score [9] | composite z-score [10] | composite z-score [11] | z-score [12] | z-score [13] | z-score [14] | composite z-score [15] | z-score [16] | composite z-score [17] | composite z-score [18] | composite z-score [19] | composite z-score [20]
1 | COC(=O)CC=C[C@@H](C)[C@H](OCc1cccc(-c2ccccc2)c1)C1CCCCC1 | -0.131 | 0.0473 | -0.174 | -0.208 | 0.813 | 0.654 | 0.359 | 1.38 (inactive) | -0.48 | 0.189 | -0.526 | 1.44 (inactive) | -0.915 (inactive) | 1.45 (inactive) | -0.311 | 0.109 (inactive) | -0.321 | -0.274 | -0.395 | -0.27
2 | C[C@@H](c1ccccc1)N1C(=O)[C@H]2[C@H]3[C@H](O)[C@H](O)CC(=O)[C@H]3CC[C@H]2C1=O | -0.483 | 0.107 | -0.0878 | 0.443 | 0.896 | 0.286 | 0.477 | -0.12 (inactive) | 0.0442 | -0.0994 | 0.157 | -0.394 (inactive) | -0.197 (inactive) | 0.134 (inactive) | 0.461 | 0.541 (inactive) | -0.0483 | 0.482 | 0.521 | -0.108
3 | O=C(NN=C1C[C@@H](O)[C@@H](O)[C@@H]2[C@@H]3C(=O)N(C[C@@H]4CCCO4)C(=O)[C@@H]3CC[C@H]12)OCc1ccccc1 | 0.0589 | 0.349 | -0.118 | -0.0255 | -0.248 | -0.117 | -0.637 | -0.361 (inactive) | 0.556 | -0.0994 | -0.166 | 0.387 (inactive) | 0.499 (inactive) | -0.186 (inactive) | 0.126 | 0.52 (inactive) | 0.0061 | -0.284 | -0.696 | -0.19
4 | CCC(=O)[C@@]1(O)C(=O)N2C(=C3C(=O)OCC[C@@H]31)N(Cc1ccccc1)C(C)=C(C(=O)OC)[C@H]2c1ccccc1 | -0.268 | 0.364 | -0.167 | 0.342 | 0.355 | -0.13 | 0.0811 | 0.105 (inactive) | 0.179 | 0.176 | 0.374 | 0.725 (inactive) | -0.612 (inactive) | 0.0739 (inactive) | 0.399 | 0.568 (inactive) | -0.232 | 0.644 | 0.367 | -0.0059
5 | O=C(NN=C1C[C@@H](O)[C@@H](O)[C@@H]2[C@@H]3C(=O)N(Cc4ccccc4)C(=O)[C@@H]3CC[C@@H]12)OCc1ccccc1 | -0.404 | 0.408 | -0.0229 | 0.155 | 0.495 | -0.358 | -0.871 | -0.119 (inactive) | -0.0711 | 0.233 | -0.395 | -0.227 (inactive) | -0.148 (inactive) | -0.413 (inactive) | -0.802 | 0.258 (inactive) | -0.112 | 0.509 | 0.188 | 0.0551
